PubChem BioAssay AID651568 (National Center for Advancing Translational Sciences (NCATS), 2012)
Hit rate of the full screen: of about 1,200 compounds, about 55 (5%) were called active. Not shown: some 15% with an inconclusive outcome. This is one part of a sample in which actives are shown more often than they occur. Calls follow the shape of the dose curve; as a rule, active = well fitted inhibition curve with a large enough effect; inconclusive = small, poorly fitted or top-dose-only effect; inactive = no such curve, though single readings can be large or run the other way.

Assay: qHTS Assay to Find Inhibitors of Chronic Active B-Cell Receptor Signaling: Hit Validation in Renilla Reporter Assay; also: nearly all actives have a fitted effect of over 70% in size
Settings: TMD8 IkB-Renilla luciferase reporter, NF-kB signaling; series mostly up to 57.5 µM
Source text: Diffuse large B-cell lymphoma (DLBCL) is the most common category of non-Hodgkin lymphoma, with ~20,000 new cases per year in the United States. DLBCL should be regarded as a collection of different neoplasms. Microarray gene expression analysis has defined two principal types of DLBCL, named for their similarity to normal B cell stages or activation states: a germinal center B-cell (GCB) type, and an activated B-cell (ABC) type. In ABC-DLBCL, a constitutive high-level activity of the NF-kappaB family of transcription factors has been observed (1) and NF-kappaB target genes are more highly expressed in ABC primary tumors than in GCB tumors. Functional studies have shown a constitutive high-level activity of the IkappaB (inhibitor of kappa-B) kinase (IKK) complex. […] Further analysis of DLBCL primary tumors for NF-kappaB target gene expression imply that although CARD11 is required for constitutive IKK activity in all ABC-DLBCL lines, mutations in CARD11 may be the root cause of IKK activation only in lines or tumors with such mutations. In other words, CARD11 mutations may explain NF-kappaB activation in only 10% of ABC-DLBCL cases. […] This process has been termed 'chronic active BCR signaling' (CABS). The goal of this screen is to find small-molecule inhibitors of the CABS pathway found in ABC-DLBCL lines using a cell-based assay that measures IkappaBalpa stability, which has already been extensively validated in the OCI-Ly3 line (PubChem AID:445; REF: 4). […] Hits from the primary screen were tested in this orthogonal secondary assay. NIH Molecular Libraries Probe Production Network [MLPCN] NIH Chemical Genomics Center [NCGC] MLPCN Grant: R03 DA031086 PI Name: Dr. R. Eric Davis
The IkB-Photinus/Renilla reporter assay differs from the primary assay in that the reporters are constitutively expressed, and based on luciferases that are different from the click beetle luciferases and each other. These differences should help to eliminate artifactual sources of activity specific to the primary assay. This assay uses the Dual-Glo substrate from Promega; extensively validated in a 96-well format, it could be converted to a smaller-well format. All lines needed for the IkB-Photinus/Renilla assay have already been prepared and extensively validated
Potency is read from the fitted curve at half-maximal effect.

Potency, active:
CN(C)c1nc(=Nc2cccc(Cl)c2)ss1 10.7 µM, O=C(CCCN1C(=O)/C(=C/c2ccccc2OC(F)F)SC1=S)Nc1cccnc1 30.1 µM, CC(=O)Nc1cc(N=Cc2ccc(O)cc2O)c(Cl)cc1Cl 12 µM, COc1ccc(/C=C2\CCc3ccccc3C2=O)cc1O 26.9 µM, Cc1cccc(NS(=O)(=O)c2ccc(C3CCCCC3)cc2)n1 13.5 µM, CCOc1cc(/C=C2\CN(C)C/C(=C\c3ccc(O)c(OCC)c3)C2=O)ccc1O 5.36 µM, CCSc1nc(-c2ccccc2)nc(C(Cl)Cl)n1 2.69 µM, O=C(NN=C(c1ccccc1)c1ccccn1)c1ccccc1 26.9 µM, S=c1[nH]nc(-c2ccco2)n1/N=C/C(Cl)=C/c1ccccc1 26.9 µM, ClCc1nc2ccccc2c2ccccc12 23.9 µM, CNCc1ccccc1Sc1ccc(O)c(O)c1 10.7 µM, COc1ccc(/C=N/NC(=O)CCn2cnc(-c3ccccc3)c2-c2ccccc2)cc1 26.9 µM, O=C(Oc1c(Cl)cc(Cl)c2cccnc12)c1ccco1 12 µM, COc1ccc(/C=C/C(=O)c2cc(F)ccc2OC(=O)c2ccccc2OC)cc1OC 6.75 µM, CCn1c(=O)c([N+](=O)[O-])c(Cl)c2ccccc21 2.39 µM, COc1ccc(C(=O)/C=C/c2ccc(OC)c(Cn3nnc4ccccc43)c2)cc1 9.53 µM, Cc1ccc(/C=C/C(=O)c2nc3ccccc3[nH]2)cc1 16.9 µM, O=C(Oc1c(Cl)cc(Cl)c2cccnc12)c1cccs1 23.9 µM, COc1ccc(/C=C/C(=O)c2cc(F)ccc2OC(=O)c2ccccc2C)cc1OC 13.5 µM, COC(=O)[C@@H]1[C@@H](C#N)C2(c3ccccc3-c3ccccc32)N(c2ccc(Cl)cc2)N1C#N 4.78 µM, CCOC(=O)C1CCN(S(=O)(=O)c2c(Cl)ccc3nonc23)CC1 3.01 µM, CC(C)N=C(NS(=O)(=O)c1ccccc1)C(Cl)(Cl)Cl 26.9 µM, Cc1ccc(C(=O)Sc2cccccc2=O)cc1 6.75 µM

Potency, inactive:
COc1ccccc1NC(=O)COc1ccc(-c2nn(C)c(=O)c3ccccc23)cc1, O=c1cc(-c2ccccc2)[nH]c2ccccc12, CCc1ccc(NC(=O)C(C)OC(=O)/C=C/c2ccc(O)c(OC)c2)cc1 (stereo not given), COc1ccc(-c2cnnn2-c2ccc(NC(=O)c3ccc(S(=O)(=O)N4CCCCC4)cc3)cc2)cc1OC, Cc1ccc(C(=O)c2cc([N+](=O)[O-])ccc2N2CCCCC2)cc1, CN(C)/C=N/c1sc2c(c1C#N)CCCC2, COc1cccc(N2CC(O)=C(c3nc4ccccc4s3)C2=N)c1, CCOc1ccccc1NS(=O)(=O)c1ccc(-c2cnc(C3CC3)o2)cc1, COc1cc(/C=N/NC(=O)NC2CCCCC2)ccc1O, Cc1ccc(NC(=S)NC(=O)C2CC2)cc1Cl, Cc1ccccc1C(=O)Oc1ccc2ccc(O)cc2c1, CCc1ccc(CCC(=O)Nc2ncc(Cc3ccccc3Cl)s2)o1, NC(=O)c1c(NC(=O)CSc2nc(N)cc(=O)[nH]2)sc2c1CCCC2, COc1ccc(/C=C/C(=O)Nc2cc(S(=O)(=O)N3CCOCC3)ccc2OC)cc1, CCn1ncc(C2=NOC(C(=O)NCc3ccccc3)C2)c1C (stereo not given), Cn1c(=O)n(Cc2ccccc2Cl)c2ccccc21, CCC(NC(=O)CCc1c(C)c2cc3c4c(oc3cc2oc1=O)CCCC4)C(=O)O (stereo not given), COc1cc(NC(=S)NC(=O)c2ccccc2F)ccc1NC(=O)c1ccco1, COc1cc(OC)cc(C(=O)NCc2ccc3c(c2)CCN3C(=O)c2ccccc2)c1, Cc1ccc(/C=N/NC(=O)c2cc(-c3ccncc3)nc3ccccc23)o1, COc1ccc(S(=O)(=O)Nc2cc3c(C(C)=O)c(C)oc3c3ccccc23)cc1, COc1ccc(N(C(=O)c2ccccc2C)S(=O)(=O)c2cccs2)cc1, Cc1ccc(C)c(NS(=O)(=O)c2ccc(-c3cnc(C4CC4)o3)cc2)c1, COC(=O)C1=C(C)NC(C)=C(C(=O)OC)C1/C=C/c1ccccc1, COc1cc(C2C(C#N)=C(N)Oc3cc(N)ccc32)cc(OC)c1OC (stereo not given), CC[C@]12c3[nH]c4cc(CCC(=O)N(C)C)ccc4c3CCN1C(=O)[C@@H](CC(=O)NCc1ccco1)C[C@@H]2C(=O)N1CCN(C(=O)c2ccco2)CC1, O=C(CCl)Nc1cc(S(=O)(=O)N2CCCCCC2)ccc1Cl, C#C[C@]1(O)CC[C@H]2[C@@H]3CCc4cc(O)ccc4[C@H]3CC[C@@]21C, O=C(/C=C/c1ccco1)NC(=S)Nc1cccc(-c2nc3ccccc3o2)c1, COc1ccc2cc(C3c4cc(OC)c(OC)cc4CCN3C(=O)c3ccco3)c(=O)[nH]c2c1 (stereo not given), Cc1cc(NC(=O)CSc2nc3ccccc3c(=O)n2C2CCCC2)no1, CCCC(=O)Nc1ccc2c(c1)nc(CN1CCN(C(=O)OCC)CC1)n2CC, COc1ccc(/C=C/c2ccncc2)cc1OC, Cn1c(=O)[nH]c(=O)c2c1nc(SCC(N)=O)n2Cc1cccc(Br)c1, Cc1ccc(C(=O)c2cc([N+](=O)[O-])ccc2N2CCCCC2)c(C)c1, COCCn1c(-c2cccc([N+](=O)[O-])c2)nc2c1c(=O)[nH]c(=O)n2Cc1ccccc1, COc1ccc(NC(=S)N/N=C/c2ccc(F)cc2)cc1OC, CC1=CC(C)(C)N(S(=O)(=O)c2ccc(C)cc2)c2ccc(C)cc21, COc1ccccc1-c1noc(CSc2nc(N)cc(=O)[nH]2)n1, CCOC(=O)c1[nH]c2c(c1C)C(=O)CC(c1ccc(F)cc1)C2 (stereo not given), COc1cc2c(cc1OC)-c1cc(Nc3ccc(C)cc3)nc(=O)n1CC2, Cc1noc(C)c1CSc1ncnc2ccccc12, Cc1c(CCC(=O)N[C@@H](C)C(=O)O)c(=O)oc2cc3oc4c(c3cc12)CCCC4, CCOc1cc(/C=N\NC(N)=O)cc(Br)c1OC(C)C, C=CCn1c(SCC(=O)Nc2cccc(S(N)(=O)=O)c2)nc2sc(C)c(C)c2c1=O, CCc1cc2c(SCC(=O)Nc3ccc(NC(C)=O)cc3)ncnc2s1, Cc1ccc(C(=O)c2cc([N+](=O)[O-])ccc2N2CCCCC2)cc1C, CC(C)n1c(SCC(=O)Nc2ccccc2)nc2c1c(=O)n(C)c(=O)n2C, C/C(=N\NC(=O)c1c([N+](=O)[O-])c(C)nn1C)c1ccc(NC(=O)C2CCCC2)cc1, CCOC(=O)C1CCN(C(=O)CSc2cc(=O)n(CC)c3ccccc23)CC1, COc1ccc(C(=O)n2c(-c3ccco3)nc3ccccc32)cc1, CC(=O)Nc1nc2ccc(-c3nc4ccccc4o3)cc2s1, COc1ccc(/C=N\NC(=O)c2ccccc2F)cc1COc1ccc(F)cc1F, CCC(=O)Nc1nonc1-c1nc2ccccc2n1Cc1cccc2ccccc12, Cc1cc(C)cc(NS(=O)(=O)c2ccc(-c3cnc(C4CC4)o3)cc2)c1, Cc1ccc(OCCN2C(=O)C(=O)c3cc(C)ccc32)cc1, Cc1nc(NC(=O)c2cnccn2)ccc1Br, COc1cc(OC)cc(C(=O)NCC(=O)Nc2ccc(-c3ccccc3)cc2)c1, COc1ccc(C(=O)N2CCc3cc(OC)c(OC)cc3C2c2ccc(OC)c(OC)c2)cc1 (stereo not given), Cc1c(CCC(=O)NCCC(=O)O)c(=O)oc2c(C)c3oc4c(c3cc12)CCCC4, COc1cc(/C=C\C(=O)OCn2nnc3ccccc3c2=O)cc(OC)c1OC, O=C(/C=C\c1ccco1)Nc1cc([N+](=O)[O-])ccc1F, Nc1cc(=O)[nH]c(SCC(=O)Nc2cc(Cl)cc(Cl)c2)n1, CC[C@]12c3[nH]c4cc(CCC(=O)N(C)C)ccc4c3CCN1C(=O)[C@@H](CC(=O)NCCCN(C)C)C[C@@H]2C(=O)N1CCN(C(=O)c2ccco2)CC1, COc1cccc(/C=N/Nc2nc(Nc3ccccc3)nc(-n3nc(C)cc3C)n2)c1O, COc1cccc(C(=O)Nc2cc(NC(=O)c3cccs3)ccc2C)c1OC, CCOC(=O)c1c(C)n(C)c2ccc(OC)c(NC(=O)CN3CCC4(CC3)OCCO4)c12, COc1ccc(C(=O)NN(C)c2nc(C(F)(F)F)nc3ccccc23)cc1, COc1ccc(S(=O)(=O)N2CCOCC2)cc1NC(=O)/C=C/c1ccc(F)cc1, O=C(Oc1ccc2ccc(OC(=O)N3CCOCC3)cc2c1)N1CCOCC1, CCOC(=O)C1=C(C)NC(C)=C(C(=O)OCC)C1/C=C/c1ccccc1, Oc1cccc(Nc2nc(N3CCOCC3)nc(N3CCOCC3)n2)c1, CCOC(=O)c1[nH]c(C)c(C(=O)c2cc(F)ccc2F)c1C, CCN(C(=O)COC(=O)c1cc([N+](=O)[O-])ccc1N1CCOCC1)c1ccccc1, Cc1ccc(C(=O)c2cc([N+](=O)[O-])ccc2N2CCOCC2)c(C)c1, Cc1ccccc1NC(=S)N=Nc1c(O)n(C)c2ccc(S(=O)(=O)N3CCOCC3)cc12, Cc1ccc(COC(=O)c2cc([N+](=O)[O-])ccc2N2CCOCC2)cc1, CCOc1cc(Br)c(C=O)cc1OCC, c1ccc(C2=Nn3c(nnc3-c3n[nH]c4c3CCC4)SC2)cc1, CCOc1ncccc1C(=O)N1CCN(c2cc(Cl)ccc2C)CC1, CCOC(=O)C(C)Oc1cccc2c(=O)n(CC(=O)NCc3ccccc3)ccc12 (stereo not given), O=C(COc1ccccc1-c1ccccc1)N/N=C/c1cccc2ccccc12
